Assay results published in PubChem BioAssay (NCATS).
“And” between values parts separate entries of the source, which are not always exact repeats. Identical values can stand only once. Results filed as inconclusive are left out. The list shows a part of the results. The source made the active and inactive calls. Unless noted, the call rests on the fitted dose curve; in most records, active means well fitted curve in the direction sought with a large enough effect; inconclusive means small, poorly fitted or top-dose-only effect, or another doubt; inactive means no such curve, though single readings can be large; an effect the other way counts as inactive or inconclusive.

What was measured:
[1] = qHTS Assay for Identification of Small Molecule Inducers of Hypoxia Response (AID 2120; active means well fitted curve in the direction sought with a large enough effect in the signal ratio, with a control signal flat, not every such curve was filed as active; the % refers to the signal ratio; further: 0% is about no effect)
Procedure, shortened: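 ME-180 HRE-bla cells plated in Opti-MEM/0.5% dialyzed FBS, rested 4-5 h, then dosed with compound titrations by pin tool. After 17 h at 37 degrees C, CCF4 dye loaded 2.5 h at RT; 460/530 nm ratio gave %Activity and AC50.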

[2] = biological target: ATPase family AAA domain-containing protein 5 (Homo sapiens) (UniProt Q96QE3); assay: HTS assay for small molecules that inhibit ELG1-dependent DNA repair in human embryonic kidney (HEK293T) cells expressing luciferase-tagged ELG1: Hit Confirmation (AID 624248); conditions: HEK293T ELG1-luciferase levels, luminescence; cells co-treated with 5-fluorouridine; further: potency means the concentration at half of the fitted maximal effect; nearly all actives have a fitted effect of over 55% in size
Description: (§1) Cancer cells divide rapidly compared to normal cells in the body. During cell division, cancer cells need to duplicate their genome by DNA replication. The failure of genome duplication leads to cancer cells' death. Therefore, inhibitors of DNA replication could specifically kill cancer cells. Based on this concept, many chemotherapeutic agents were developed and have been used to treat cancer patients. However, there are a limited number of agents available in the clinical setting, and some of those that do exist have low efficacy and severe side effects. Therefore, if we can find the compounds that effectively block DNA replication either by directly damaging DNA or by inhibiting other cellular mechanisms, the options for cancer treatment will be broadened. With this in mind, we developed a quantitative high-throughput ELG1-luciferase reporter gene assay. Small molecules that specifically block ELG1 function in response to DNA damage can be identified by monitoring the suppression of luciferase activity. […]
For genotoxicity screening, 2,000 cells in 4 uL/well were dispensed into white, solid-bottom 1536-well plates using a solenoid-based dispenser. […] 5 ul ONE-Glo (Promega) was then added to each plate and following a 30 min incubation at room temperature, luciferase activity was quantified on a ViewLux CCD-based plate reader.

[3] = biological target: ATPase family AAA domain-containing protein 5 (Homo sapiens) (UniProt Q96QE3); assay: qHTS screen for small molecules that inhibit ELG1-dependent DNA repair in human embryonic kidney (HEK293T) cells expressing luciferase-tagged ELG1: Hit Confirmation using MMS Stimulated ELG1 (AID 624249); conditions: HEK293T luciferase-tagged ELG1 level; further: potency means the concentration at half of the fitted maximal effect; nearly all actives have a fitted effect of over 60% in size
Description: as §1
ELG1-luc HEK293T cells will be seeded in 1536-well plates at a density of 2,000 cells/well. […] 16 hours following the addition of the compounds, luciferase activity will be measured using Amplight reagent.

[4] = qHTS screen for small molecules that inhibit ELG1-dependent DNA repair: Hit Confirmation with MMS Viability (AID 624251); conditions: Cell viability with MMS;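 further: ELG1-luc HEK293T cells co-treated with 10 µM MMS; potency means the concentration at half of the fitted maximal effect; viability read 16 h after compound addition; nearly all actives have a fitted effect of over 60% in size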
Description: as §1
ELG1-luc HEK293T cells will be seeded in 1536-well plates at a density of 2,000 cells/well. […] 16 hours following the addition of the compounds, cell viability will be measured using Cell Titer Glo.

[5] = biological target: Androgen receptor (Homo sapiens) (UniProt P10275); assay: qHTS assay for small molecule agonists of androgen receptor signaling (AID 588515; active means well fitted curve in the direction sought with a large enough effect in the signal ratio, with a control signal flat; the % refers to the signal ratio; further: on the % scale 0 is the no-effect control and ±100 the full control effect); conditions: AR-UAS-bla HEK293, beta-lactamase ratio, agonist 16 h; hits give high values
Procedure, shortened: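 EC50 and efficacy came from Hill fits of titrations (up to 92 uM) normalized to 30 nM R1881 as 100% and DMSO as 0%. Compound exposure was 16 h at 37 C on AR-UAS-bla HEK293 cells, with a 405/460/530 nm CCF4 fluorescence read.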

[6] = biological target: Androgen receptor (Homo sapiens) (UniProt P10275); assay: qHTS assay for small molecule antagonists of androgen receptor signaling (AID 588516; active means well fitted curve in the direction sought with a large enough effect in the signal ratio, with a control signal flat, not every such curve was filed as active; the % refers to the signal ratio; further: potency means the concentration at half of the fitted maximal effect)
Procedure, shortened: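 HEK293 AR-UAS-bla cells, 10% dialyzed FBS medium; cpd titration + R1881 10 nM final, 16 h 37 C; CCF4 2 h RT; FRET ratio; IC50/efficacy via Hill fit.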

Sequence of Androgen receptor (Homo sapiens) (P10275 whole entry, looked up): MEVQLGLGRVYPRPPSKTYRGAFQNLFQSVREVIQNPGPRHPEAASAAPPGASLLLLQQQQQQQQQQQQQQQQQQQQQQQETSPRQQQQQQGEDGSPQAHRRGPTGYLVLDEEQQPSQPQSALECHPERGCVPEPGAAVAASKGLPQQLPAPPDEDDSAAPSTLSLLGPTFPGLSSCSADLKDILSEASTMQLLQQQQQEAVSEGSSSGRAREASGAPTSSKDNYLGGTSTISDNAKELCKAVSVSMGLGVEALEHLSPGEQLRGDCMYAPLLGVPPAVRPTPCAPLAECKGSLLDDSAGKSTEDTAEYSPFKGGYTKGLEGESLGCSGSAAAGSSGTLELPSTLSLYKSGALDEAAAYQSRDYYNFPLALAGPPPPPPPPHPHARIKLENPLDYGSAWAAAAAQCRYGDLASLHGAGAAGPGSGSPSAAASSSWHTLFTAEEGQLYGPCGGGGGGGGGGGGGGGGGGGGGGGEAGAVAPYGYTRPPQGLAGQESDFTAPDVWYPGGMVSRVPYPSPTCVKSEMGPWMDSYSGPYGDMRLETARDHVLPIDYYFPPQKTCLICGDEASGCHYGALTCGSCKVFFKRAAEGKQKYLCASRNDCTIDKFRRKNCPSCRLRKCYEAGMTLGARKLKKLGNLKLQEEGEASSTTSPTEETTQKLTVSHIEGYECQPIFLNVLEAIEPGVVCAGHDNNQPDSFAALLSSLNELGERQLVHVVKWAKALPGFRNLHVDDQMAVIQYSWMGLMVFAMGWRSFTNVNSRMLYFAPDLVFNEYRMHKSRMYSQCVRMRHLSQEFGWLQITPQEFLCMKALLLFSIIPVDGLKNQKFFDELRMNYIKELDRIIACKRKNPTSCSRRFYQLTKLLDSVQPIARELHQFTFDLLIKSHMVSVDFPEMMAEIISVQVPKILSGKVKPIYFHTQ
Sequence of ATPase family AAA domain-containing protein 5 (Homo sapiens) (Q96QE3 whole entry, looked up, the tested form may be a part): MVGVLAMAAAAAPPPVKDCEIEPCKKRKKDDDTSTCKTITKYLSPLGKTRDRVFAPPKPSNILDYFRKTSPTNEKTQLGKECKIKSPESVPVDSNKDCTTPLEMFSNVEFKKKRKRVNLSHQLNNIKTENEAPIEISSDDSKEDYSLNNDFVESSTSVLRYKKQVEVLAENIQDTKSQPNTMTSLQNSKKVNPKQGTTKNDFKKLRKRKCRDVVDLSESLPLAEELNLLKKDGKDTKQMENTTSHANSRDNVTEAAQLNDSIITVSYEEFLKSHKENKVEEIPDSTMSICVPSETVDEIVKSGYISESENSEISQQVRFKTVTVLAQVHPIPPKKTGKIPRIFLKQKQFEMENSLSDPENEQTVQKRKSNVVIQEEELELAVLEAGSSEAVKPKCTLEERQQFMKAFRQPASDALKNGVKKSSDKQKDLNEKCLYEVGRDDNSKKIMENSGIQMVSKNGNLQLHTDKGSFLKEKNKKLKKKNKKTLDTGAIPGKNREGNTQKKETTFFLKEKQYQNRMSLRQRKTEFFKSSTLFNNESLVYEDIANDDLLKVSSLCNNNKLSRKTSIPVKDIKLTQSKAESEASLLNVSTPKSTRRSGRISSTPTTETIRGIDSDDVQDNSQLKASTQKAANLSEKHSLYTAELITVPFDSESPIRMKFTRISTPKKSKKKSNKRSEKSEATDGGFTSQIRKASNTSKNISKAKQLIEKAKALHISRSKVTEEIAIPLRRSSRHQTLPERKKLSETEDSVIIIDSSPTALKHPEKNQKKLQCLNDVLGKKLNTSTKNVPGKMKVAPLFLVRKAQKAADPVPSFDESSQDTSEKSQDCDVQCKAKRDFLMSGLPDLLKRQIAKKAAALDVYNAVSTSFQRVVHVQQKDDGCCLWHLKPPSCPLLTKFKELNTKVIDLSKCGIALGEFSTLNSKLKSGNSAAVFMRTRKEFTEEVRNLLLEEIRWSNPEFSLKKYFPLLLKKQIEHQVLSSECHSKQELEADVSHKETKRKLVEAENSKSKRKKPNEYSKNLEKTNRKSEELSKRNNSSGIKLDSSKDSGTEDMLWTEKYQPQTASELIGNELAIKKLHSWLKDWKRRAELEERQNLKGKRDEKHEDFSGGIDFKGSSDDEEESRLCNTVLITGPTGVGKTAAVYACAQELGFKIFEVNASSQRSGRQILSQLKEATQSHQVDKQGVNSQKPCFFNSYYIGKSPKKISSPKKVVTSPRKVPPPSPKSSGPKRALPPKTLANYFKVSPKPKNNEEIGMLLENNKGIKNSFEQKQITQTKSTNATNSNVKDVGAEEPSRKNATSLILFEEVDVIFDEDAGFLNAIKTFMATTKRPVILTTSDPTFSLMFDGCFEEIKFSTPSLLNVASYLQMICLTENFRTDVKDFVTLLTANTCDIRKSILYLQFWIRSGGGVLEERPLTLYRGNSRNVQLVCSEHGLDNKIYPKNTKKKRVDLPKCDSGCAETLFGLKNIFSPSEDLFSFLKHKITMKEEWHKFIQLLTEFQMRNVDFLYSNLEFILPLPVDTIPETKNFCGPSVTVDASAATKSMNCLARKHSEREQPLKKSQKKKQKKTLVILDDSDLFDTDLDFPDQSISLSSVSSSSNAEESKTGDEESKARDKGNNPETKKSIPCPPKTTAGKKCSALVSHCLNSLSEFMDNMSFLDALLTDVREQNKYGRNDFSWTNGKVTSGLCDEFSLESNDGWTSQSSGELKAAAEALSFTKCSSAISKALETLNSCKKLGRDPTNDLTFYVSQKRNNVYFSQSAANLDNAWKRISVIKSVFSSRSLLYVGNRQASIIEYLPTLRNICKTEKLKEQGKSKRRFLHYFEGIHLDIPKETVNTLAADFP

Q: For `C=CCc1ccc(OC)cc1`, which outcome [1] is on record?
A: Its outcome is “inactive”.

Q: Which Potency [2] does the source give for `C[C@@]12CC[C@H]3[C@@H](CC[C@]4(O)C[C@H](O)CC[C@@]34C=O)[C@]1(O)CC[C@@H]2C1=CC(=O)OC1` here?
A: Its Potency is 1.07 µM (active).

Q: And the Potency [3]?
A: The Potency was 0.756 µM (active).

Q: And the Potency [4]?
A: The Potency was 1.07 µM (active).

Q: Which activation [5] does the source give for `CCc1cccc(CC)c1N(COC)C(=O)CCl` here?
A: The activation was -10.2% (inactive) and -10.1% (inactive).

Q: And the Potency [6]?
A: The Potency was 44.7 µM (active).
